From PubChem BioAssay AID504905 (The Scripps Research Institute Molecular Screening Center, 2011)
The list shows a part of the results. Unmarked numbers belong to inactive results. No stated cut-off is given here; in the data, active means activation above about 17%; inactive means the rest.

Each compound was assayed against 5-hydroxytryptamine receptor 5A (Homo sapiens) (UniProt P47898) (assay: activation of human 5-HT5A receptor – cell-based, luminescence, counter-screen for OPRM1-OPRD1 heterodimer agonist project (AID 504905;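 further: 0% = vehicle-treated cells and 100% = reference agonist response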)). Conditions: HTR5A agonist counterscreen, at 9.3 µM, active compounds read high.
Sequence of 5-hydroxytryptamine receptor 5A (Homo sapiens) (P47898 whole entry, looked up): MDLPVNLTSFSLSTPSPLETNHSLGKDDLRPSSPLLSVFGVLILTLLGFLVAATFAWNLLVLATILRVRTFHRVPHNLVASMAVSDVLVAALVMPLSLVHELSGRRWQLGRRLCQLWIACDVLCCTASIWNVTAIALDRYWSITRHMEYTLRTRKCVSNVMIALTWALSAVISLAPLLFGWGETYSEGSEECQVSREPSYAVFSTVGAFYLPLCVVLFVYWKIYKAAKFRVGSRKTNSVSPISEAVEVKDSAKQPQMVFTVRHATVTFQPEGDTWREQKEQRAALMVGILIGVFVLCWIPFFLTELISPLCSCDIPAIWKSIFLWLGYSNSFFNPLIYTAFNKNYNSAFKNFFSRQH

First: CCC1(C)CC(CCNCc2ccc(N(C)C)cc2)(c2ccc(F)cc2)CCO1 (centres undefined)
Second: CCOC(=O)C1(CCc2ccccc2)CCN(Cc2ccco2)CC1
The activation of the first is lower: 0.44% for the first, 3.8% for the second.

Compared with `C[C@]12CC[C@H](O)C[C@H]1CC[C@@H]1C2CC[C@]2(C)[C@@H](C3=CC(=O)OC3)[C@@H](O)C[C@]12O` (some centres undefined), `COC1C(O)C(C)OC(OC2CCC3(C=O)C(CCC4C3CCC3(C)C(C5=CC(=O)OC5)CCC43O)C2)C1O` (centres undefined) is higher in activation: -0.48% for the first, 13.7% for the second.
